In the library only some 12% were active in any assay of this set; here they are far more common.
Pf growth 48h = inhibits P. falciparum growth in the first generation, 48 h. AID 504832. Potency, µM (highest dose often 28.7 µM), for the others: at the top dose activity change, negative = inhibition, hits mostly inhibitors. actives 5.9% (n = 310,000). P. falciparum luciferase growth in erythrocytes, 48 h; note: % is set by controls: 0 for no effect and ±100 for the full control effect
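Luminescence readout; reporter = integrated firefly luciferase in P. falciparum. RBC culture at 2% hematocrit, 0.1% parasitemia final, 37 C/5% CO2; decreased signal taken as growth inhibition.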
AmpC detergent = blocks E. coli AmpC beta-lactamase in detergent assay; P00811; AmpC hydrolysis of nitrocefin, absorbance 480 nm, 0.01% Triton; Potency, µM (titrated, usually from 114 µM), inactives show at the highest dose activity change, negative = inhibition, usual class: inhibitors; actives 0.041% (n = 370,000);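 note: 0% = no-compound wells and -100% = no-enzyme wells; nearly all actives have a fitted effect of over 25% in size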
Target sequence (P00811 whole entry, looked up): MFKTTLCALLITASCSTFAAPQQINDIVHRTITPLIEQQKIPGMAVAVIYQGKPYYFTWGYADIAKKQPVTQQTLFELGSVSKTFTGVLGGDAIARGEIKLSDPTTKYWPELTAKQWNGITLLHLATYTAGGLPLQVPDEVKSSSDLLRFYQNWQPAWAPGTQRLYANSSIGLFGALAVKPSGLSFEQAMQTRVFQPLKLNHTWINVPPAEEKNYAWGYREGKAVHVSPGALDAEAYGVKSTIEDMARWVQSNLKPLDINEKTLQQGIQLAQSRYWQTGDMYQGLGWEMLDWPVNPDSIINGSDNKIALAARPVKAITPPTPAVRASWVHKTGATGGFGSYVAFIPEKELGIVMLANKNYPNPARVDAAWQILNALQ
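AmpC (5.3 nM in the dispensed reagent) in 20 mM phosphate pH 7.0 with 0.01% (detergent screen) or 0.0001% Triton X-100 was preincubated with compounds for 15 min at room temperature. Nitrocefin was then added from an 800 uM solution, and hydrolysis was followed at 480 nm.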
Sm TGR inh = S. mansoni TGR enzyme inhibition; Potency, µM (series often up to 114 µM), for the others: at the top dose activity change, negative = inhibition, hits mostly inhibitors; actives 3% (n = 360,000); Q962Y6; AID 485364; purified TGR, DTNB reduction, TNB absorbance 405 nm; note: % is set by controls: 0 for no effect and ±100 for the full control effect; nearly all actives have a fitted effect of over 60% in size
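TGR 20 nM + NADPH 100 uM (dispensed conc.), cpd preinc 15 min RT; start with NADPH (500 uM addition) then DTNB (15 mM addition). Kinetic TNB absorbance, 405 nm filter. Four-parameter Hill fit across titration.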
AmpC no deterg = blocks E. coli AmpC beta-lactamase in detergent-free assay; AmpC nitrocefin hydrolysis, absorbance 480 nm, 0.0001% Triton; Potency, µM (series often up to 57.1 µM), without a hit: at the top dose activity change, negative = inhibition, usual class: inhibitors; actives 0.52% (n = 330,000);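 note: plate controls were no compound for no effect and no enzyme for full effect; nearly all actives have a fitted effect of over 20% in size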
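AmpC (5.3 nM in the dispensed reagent) in 20 mM phosphate pH 7.0 with 0.01% (detergent screen) or 0.0001% Triton X-100 was preincubated with compounds for 15 min at room temperature. Nitrocefin was then added from an 800 uM solution, and hydrolysis was followed at 480 nm.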
Pf growth 96h = P. falciparum growth inhibition at 96 hours. AID 504834. Potency, µM (titrated, usually from 28.7 µM), inactives show at the top dose activity change, negative = inhibition, hits mostly inhibitors. P. falciparum luciferase reporter growth, 96 h. actives 6.9% (n = 320,000); note: % is set by controls: 0 for no effect and ±100 for the full control effect
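Two parasite generations (96 h, 37 C, 5% CO2) of compound exposure in infected erythrocytes (0.05% parasitemia, 2% hematocrit). Luciferase-reporter P. falciparum; decreased luminescence indicates inhibited growth, aimed at apicoplast-acting delayed death.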
SARS PLP yeast = SARS-CoV PLP inhibition in yeast; S. cerevisiae expressing SARS-CoV PLpro, growth rescue; Potency, µM (series often up to 32.9 µM), for inactives: at the top dose activity, positive = growth rescue, most hits filed as activators; actives 0.19% (n = 330,000); AID 485353; calls by dose curve; note: 0% is about no effect; nearly all actives have a fitted effect of over 55% in size
An asterisk follows results filed as active; ? = inconclusive; / = not tested or not shown; [ ] = another dose, or the depositor's remark. Unless noted, calls come from the whole dose curve; as a rule, active = well fitted curve in the direction sought with a large enough effect; inconclusive = small, poorly fitted or top-dose-only effect, or another doubt; inactive = no such curve, though single readings can be large; an effect the other way counts as inactive or inconclusive. Potency is the fitted concentration of half-maximal effect.

SMILES	Pf growth 48h	AmpC detergent	Sm TGR inh	AmpC no deterg	Pf growth 96h	SARS PLP yeast
CCN(CC)C(=O)COc1ccc(/C=C(\C#N)S(=O)(=O)c2ccccc2)cc1OC	1%	?	5%	-1%[2.29 µM]	9.3µM*	0%
O=C(O)c1cccnc1SC1CC(=O)N(c2ccccc2)C1=O (stereo not given)	?	3%	50µM*	-7%	1%	-3%
O=C(COC(=O)c1nc(Cl)ccc1Cl)Nc1ccc(Cl)cn1	?	?	-17%	-31%	-17%	-7%
CCc1ccccc1NC(=O)Cn1nc(-c2cc(C)ccc2C)c2c(c1=O)CCCC2	/	1%	-7%	/	/	/
CN1[C@@H]2CC[C@H]1CC(OC(=O)C1C=Nc3ccccc31)C2 (stereo not given in full)	?	?	9%	-19%	13µM*	-1%
COc1ccc(NC(=S)NCc2ccccc2)c(OC)c1	?	-3%	0%	-14%	?	1%
COC(=O)N1CC(=O)N(OC)C1c1ccc(Cl)cc1Cl (stereo not given)	-12%	0%	5%	1%	23%	-2%
Clc1cccc(SC2CCNCC2)n1	-1%	/	/	/	4.3µM*	/
COc1ccc(C(=O)Nc2cc(C)on2)cc1[N+](=O)[O-]	-6%	-6%	-20%	-7%	19%	0%
O=C(NC(Cc1ccccc1)C(=O)O)C1CCN(S(=O)(=O)c2cccc(C(F)(F)F)c2)CC1 (stereo not given)	10%	-13%	2%	-2%	-6%	1%
COC(=O)c1cc2c(C)c(C)c3ccccn3c-2c1C(=O)OC	/	-1%	-15%	9%	13µM*	18%[6.58 µM]
COc1ccc(-c2cc(C(=O)N/N=C/c3ccc4c(c3)OCO4)c3ccccc3n2)c(OC)c1	?	?	13%	14%	?	0%
O=C1CN(C(=O)CSc2nnnn2-c2ccc(Cl)cc2)c2ccccc2N1	4.7µM*	?	0%	?	54%	-1%
N#Cc1c(N)n(-c2cccc(C(=O)O)c2)c2nc3ccccc3nc12	35%	2%	0%	-20%	42%	-1%
COc1cc(C(CC(=O)N2CCCC2)c2c(OC)cc(OC)c3c(-c4ccccc4)cc(=O)oc23)cc(OC)c1OC (stereo not given)	5.2µM*	2%	-17%	207%	3.7µM*	0%
COc1ccc(OCC(=O)Nc2ccccc2N2CCCCC2)cc1	?	-1%	-1%	-2%	-22%	-14%
COCCCNC(=O)c1ccc(CS(=O)(=O)Cc2cccc(C)c2)o1	5%	-10%	-20%	1%	?	1%
CC(=O)Nc1nc(C)c(-c2nc3ccc([N+](=O)[O-])cc3[nH]2)s1	14%	-4%	-4%	-35%	-29%	1%
Cc1ccc(C)c(CSc2ccc3nnc(-c4ccccn4)n3n2)c1	13µM*	-3%	-4%	73%	?	-1%
COc1ccc(CC(C)NCCC(c2ccccc2)c2ccccc2)cc1 (stereo not given)	?	2%	-3%	3%	10µM*	-7%
CN(C)c1cc[n+](Cc2c(Cl)cccc2Cl)cc1	4.7µM*	-11%	-1%	-9%	0.37µM*	-19%
COc1cccc(C2CC(c3ccccc3C)n3nc(N)nc3N2)c1 (stereo not given)	5%	?	4%	2.8µM*	14%	8%
CCc1cccc(NC(=O)CCSCCC(=O)Nc2cccc(CC)c2)c1	-1%	1%	-3%	-16%	/	-11%
CC(C)(C)c1ccccc1NC(=S)NCc1ccccc1	?	?	-1%	-18%	13µM*	-50%
COc1cc(OC)c(NC(=O)Nc2sc3nc4n(c(=O)c3c2C)CCC(C)CC4)cc1Cl (stereo not given)	/	23%	-1%	/	/	/
